Hit rate of the full screen: of about 310,000 compounds, about 11,000 (3.5%) were called active. Another 8% or so got no clear call; they are omitted. This is one part of a sample in which actives are shown more often than they occur. Unmarked numbers belong to inactive results. The call rests on the fitted dose curve; in most records, active means well fitted inhibition curve with a large enough effect; inconclusive means small, poorly fitted or top-dose-only effect, or effect the other way; inactive means flat fitted curve, though single readings scatter.
Assay: VP16 counterscreen qHTS for inhibitors of ROR gamma transcriptional activity;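 further: Gal4-VP16 expression switched on by copper sulfate through the metallothionein promoter; nearly all actives have a fitted effect of over 50% in size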
Details: Drosophila S2 Gal4-VP16 UAS-luciferase, luminescence, 20 h; series mostly up to 53.6 µM; activity, negative = inhibition: at the top concentration
Excerpt: NIH Molecular Libraries Probe Production Network [MLPCN]
NIH Chemical Genomics Center [NCGC]
Assay Provider: Dan Littman, New York University
The retinoic acid-related orphan receptor (ROR) gamma is a transcription factor that has a central role in the differentiation of Th17 cells, a subset of T helper cells that secrete the inflammatory cytokines IL-17, IL-17F, and IL-22. Th17 cells have been implicated in graft versus host disease, autoimmune disease and asthma. ROR gamma is induced in naive T helper cells in the presence of TGF-beta combined with IL-6, IL-21, or IL-23, and thereafter directs the expression of the Th17 lineage cytokines. To identify nonspecific inhibitors, a Drosophila Schneider cell line was stably transfected with two vectors: a gene expressing a fusion of the Gal4 DNA binding domain and VP16 transactivation domain under the control of the metallothionine promoter and a Photinus luciferase reporter regulated by the Gal4 binding site enhancer, UAS. […] Small molecule inhibitors that inhibit components common to the RORgt and VP16 assays, such as the Gal4 DNA binding domain or the UAS luciferase reporter, will be active in both assays and thus scored as nonspecific.
For screening, 600 cells in 4 uL/well were dispensed into white solid 1536-well plates (Grenier) using a solenoid-based dispenser. Following transfer of 23 nL compound or DMSO vehicle by a pin tool, the plates were incubated 1 hr at ambient temperature, and 1 uL/well copper sulfate (700 uM final concentration) was added. The plates were centrifuged 15 s at 1000 RPM and incubated 20 hr at ambient temperature. After addition of 1.5 uL Photinus luciferase detection reagent, the plates were incubated 10 min at ambient temperature and then read by a ViewLux (Perkin Elmer) to detect luminescence.
On the % scale 0 is the no-effect control and ±100 the full control effect; potency means the concentration at half of the fitted maximal effect.

Row | Structure (SMILES) | Potency | activity, negative = inhibition
1 | NC[C@H](O)c1ccc(O)cc1 | – | 4.06% [at 17 µM]
2 | COC1=C[C@]23CCCN2CCc2cc4c(cc2[C@@H]3[C@@H]1O)OCO4 | – | -7.05%
3 | CCCCC#N | – | 10.3%
4 | CC(=O)c1c(O)c(C)c(O)c(Cc2c(O)c3c(c(C(=O)/C=C\c4ccccc4)c2O)OC(C)(C)C=C3)c1O | – | -0.988%
5 | N#CC(C#N)=Cc1cc(O)c(O)c([N+](=O)[O-])c1 | 22.4 µM (active) | –
6 | CC(=O)[O][Sn]([c]1ccccc1)([c]1ccccc1)[c]1ccccc1 | 3.55 µM (active) | –
7 | CNC(C)[C@@H](O)c1ccccc1 (stereo partly drawn) | – | 9.08%
8 | BrC1C(Br)C(Br)C(Br)C(Br)C1Br (stereo not drawn) | 7.94 µM (active) | –
9 | CCN1C[C@]2(C)CC[C@H](O)[C@@]34[C@@H]5CC6[C@@H](OC)C[C@@](O)([C@@H]5[C@@H]6O)[C@H](C[C@@H]23)[C@H]14 | – | 2.08% [at 17 µM]
10 | CC(Cl)Cl | – | 4.63%
11 | CCN1C[C@@]2(COC)CC[C@H](OC)[C@]34[C@@H]1[C@]1(OCO[C@@]15C[C@@H](OC)C1C[C@H]3[C@H]5[C@@H]1OC)[C@H](O)[C@@H]24 | – | 2.2% [at 17 µM]
12 | Clc1ccccc1 | – | -4.14%
13 | COc1ccc(C2Oc3c(I)c(OC)cc(OC)c3CC2O)cc1OC (stereo not drawn) | – | 7.75%
14 | Cc1ccc(NC(=O)CN(C)CC(=O)Nc2cccc(F)c2)cc1[N+](=O)[O-] | 4.47 µM (active) | –
15 | CC(C)(c1ccccc1)c1ccc(O)cc1 | – | 7.15%
16 | CCCCC(=O)N/N=C/c1c(O)n(-c2ccccc2)c(=O)[nH]c1=O | – | 1.03%
17 | CCCCC(=O)N/N=C/c1c(O)n(CC)c(=S)n(CC)c1=O | 3.16 µM (active) | –
18 | C[C@@]12CC[C@H]3[C@@H](CC[C@]4(O)C[C@H](O)CC[C@@]34C=O)[C@]1(O)CC[C@@H]2C1=CC(=O)OC1 | – | 4.3% [at 17 µM]
19 | CC(C)(O)c1[se]c2ccccc2c1I | – | -17.8%
20 | c1ccc2sc(SNC3CCCCC3)nc2c1 | – | 2.39%
21 | c1ccc(N2CC[C@@]3(CCCNC3)C2)nc1 | – | -11.8%
22 | CN1CCN(c2cc(N3CCNCC3)ccc2[N+](=O)[O-])CC1 | – | -5.63%
23 | COc1cc(-n2c(=S)[nH]c3ccc(C)cc3c2=O)c(Cl)cc1Cl | 5.62 µM (active) | –
24 | CCCCC(=O)N/N=C/c1c(O)n(CCC2=CCCCC2)c(=O)[nH]c1=O | – | 1.97%
25 | CC(C)(Cc1c[nH]c2ccc(Cl)cc12)NCCOc1ccccc1OCC1CC1 | 15.8 µM (active) | –
26 | CC[C@@H]1CN2CC[C@@H]1C[C@H]2[C@H](O)c1ccnc2ccc(OC)cc12 | – | 9.73%
27 | CN1CCN(C(=O)O[C@@H]2c3nccnc3C(=O)N2c2ccc(Cl)cn2)CC1 | – | -7.9%
28 | COC(=O)N1C(c2ccccc2)C1c1ccccc1 (stereo not drawn) | – | 9.71%

Source: PubChem BioAssay AID2546 (National Center for Advancing Translational Sciences (NCATS), 2010)
